# The panel holds about 83,000 compounds, 20% with a hit somewhere; the sample as a whole holds those more often.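 In brief: 96-well plates, 48 h treatment, single concentration, percent growth endpoint.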 Activity calls are given as the source filed them. How the source made its calls: active means growth percent below 10; inactive means the rest.
# Test system: HL-60(TB) leukemia
# Assay: NCI-60 one-dose screen, 48 h (100 = growth as untreated, 0 = no growth, -100 = all killed)
# Settings: 10 µM unless noted
row,Compound,growth
1,NC(=O)c1ccc(-c2ccc3ncnc(N4CCc5cc(F)c(Cl)cc54)c3c2)cn1,64.9% (inactive)
2,Cc1cc2nc3c4ccccc4n(CCO)c3nc2cc1C,101% (inactive)
3,COc1ccc2[nH]c(O)c(N=NC(=O)COc3ccc(NC(=O)Nc4ccccc4)cc3)c2c1,96% (inactive)
4,COc1ccc2[nH]c(=O)c(CSc3ccccc3Nc3nccc(-c4ccc(Cl)cc4)n3)cc2c1,23.2% (inactive)
5,Cc1ccc(/C=C/C(=O)c2ccc(NC(=O)CSc3nnc(-c4c[nH]c5ccccc45)n3-c3ccccc3)cc2)cc1,75.5% (inactive)
6,O=C(Nc1ccc(OCc2ccc(Cl)cc2)cc1)Nc1ccc(Cl)c(C(F)(F)F)c1,0.65% (active)
7,CCCCCCCCc1ccc(C(=O)Nc2ccc(C)c(OP(=O)(O)O)c2)cc1,78.4% (inactive)
8,COc1ccc(NC(=O)Cn2c(O)c(N=Nc3ccc(S(N)(=O)=O)cc3)c3ccccc32)cc1,96.9% (inactive)
9,CC1CN(c2oc(-c3ccc([N+](=O)[O-])cc3)nc2C#N)CC(C)O1 (configuration not stated),95% (inactive)
10,O=C(Nc1ccc(F)cc1)Nc1nc2ccc([N+](=O)[O-])cc2s1,-11.5% (active)
11,NS(=O)(=O)c1ccc(N=Nc2c(O)n(CC(=O)Nc3ccccc3Cl)c3ccccc23)cc1,45.8% (inactive)
12,Cc1ccc2c(c1)/C(=C/C(=O)c1cc3ccccc3oc1=O)C(=O)N2,53% (inactive)
13,CCOc1ccc(-c2cc(-c3cc(C(C)C)c(O)cc3C)nn2-c2ccc(S(N)(=O)=O)cc2)cc1,9.77% (active)
14,CN1CCN(c2ccc(C(=O)/C=C/c3ccc(OC(F)F)cc3)cc2)CC1,-26.7% (active)
15,COc1ccc2nc(Cl)c(-c3cc(-c4ccccc4)nc(=O)[nH]3)cc2c1,3.35% (active)
16,CC(C)Sc1nc(NCCc2c[nH]c3ccccc23)c(C#N)c(-c2ccc(F)cc2)n1,27% (inactive)
17,O=C(N/N=C/c1ccc(-c2ccc(O)cc2)s1)c1[nH]c2ccc(Br)cc2c1-c1ccccc1,-12.4% (active)
18,C=C1CC[C@@H]2[C@]3(C)COC(c4cn[nH]c4-c4ccccc4)O[C@@H]3CC[C@@]2(C)[C@@H]1C/C=C1/C(=O)OCC1O (some centres not stated),8.64% (active)
19,O=C(O)CCCCCCCCCCN1C(=O)/C(=C/c2cnc(-c3ccccc3)s2)SC1=S,63.6% (inactive)
20,CCOC(=O)c1ccc(NC(=S)NC(=O)c2ccc(NC(=O)C(C)C)cc2OC)cc1,46.3% (inactive)
21,N#Cc1c(-c2ccc(Br)cc2)nc2n[nH]c(-c3ccc(Br)cc3)c2c1-c1ccc(C(F)(F)F)cc1,-26.2% (active)
22,Cc1ccc(C(=O)NN2C(=O)/C(=C/C=C/c3ccc([N+](=O)[O-])o3)SC2=S)cc1,2.23% (active)
23,CCCCSc1nc(NCCc2c[nH]c3ccccc23)c(C#N)c(-c2ccc(F)cc2)n1,53.8% (inactive)
24,Cc1ccc(Nc2nnc(-c3c[nH]c4ccccc34)o2)c(C)c1,1.4% (active)
25,COc1ccc2c(c1)N=c1c-2cc2c(O)[nH]c(=S)n2c1=O,-13.3% (active)
26,N#Cc1c(NC(=O)c2ccc(C(O)(C(F)(F)F)C(F)(F)F)cc2)sc2c1CCC(=O)C2,-23.4% (active)

row,Compound,growth
1,O=C1Nc2cc(Cl)ccc2/C1=C/c1cccc(OCc2ccccn2)c1,-9.79% (active)
2,N#Cc1c(-c2ccc(F)cc2)nc(SCc2ccc(F)cc2)nc1N1CCOCC1,85% (inactive)
3,Cn1cc(-c2cc(N)n3nc(-c4c[nH]c5ccc(F)cc45)cc3n2)c2cccnc21,-54% (active)
4,O=S(=O)(Nc1ncccn1)c1ccc(-n2c(-c3ccc(Br)cc3)nc(-c3ccccc3)c2-c2ccccc2)cc1,41.2% (inactive)
5,CN1CCN(/C(=N\c2sc(-c3ccccc3)nc2-c2ccccc2)c2ccccc2)CC1,62.9% (inactive)
6,COc1ccc2[nH]c(=O)c(CSc3nccc(-c4ccc(OC)c(OC)c4)n3)cc2c1,16.9% (inactive)
7,CC[C@]12C=CCN3CC[C@@]4(c5ccc(OC)cc5N(C)[C@H]4[C@@](O)(C(=O)OC)[C@@H]1OC(=O)CCC[P+](c1ccc(OC)cc1)(c1ccc(OC)cc1)c1ccc(OC)cc1)[C@@H]32,-39.7% (active)
8,CCN1C(=O)N(CC)C2NNC(Sc3c(C(=O)O)c4ccccc4n(CC(C)C)c3=O)=NC21 (configuration not stated),-53.3% (active)
9,CC1=C(C(=O)Nc2ccccc2)C(c2cccc3ccccc23)n2c(nc3ccccc32)N1 (configuration not stated),95% (inactive)
10,O=C(N/N=C/c1ccc(-c2ccc(O)cc2)o1)c1[nH]c2ccc(Br)cc2c1-c1ccccc1,-20.6% (active)
11,COc1ccc(NC(=O)Cn2c3c(sc2=O)[C@H]2[C@@H](O)[C@@H](O)[C@H](O)[C@@H]2CS3)cc1,98.1% (inactive)
12,O=C1/C(=C/c2cnc(-c3ccccc3)s2)SC(=S)N1Cc1ccc2c(c1)OCO2,69% (inactive)
13,O=C(NO)c1ccc(CNc2nc(-c3ccccc3)c3ccccc3n2)cc1,-4.14% (active)
14,CCOC(=O)/C(F)=C/C1CC1C(c1ccccc1)c1ccccc1 (configuration not stated),-7.32% (active)
15,COc1c(F)ccc(C(=O)Nc2ccc3nc(NC(=O)C4CCCN(S(=O)(=O)c5ccc(C(F)(F)F)cc5)C4)sc3c2)c1F (configuration not stated),101% (inactive)
16,Nc1nc(-c2ccccc2)c(N=Nc2ccc(Cl)cc2Cl)s1,-31.7% (active)
17,COc1cc2oc(-c3cccc(C(=O)Nc4ccc(Cl)cc4)c3)cc(=O)c2c(OCCNC(=O)[C@H](CCC(=O)OC(C)(C)C)NC(=O)OC(C)(C)C)c1OC,101% (inactive)
18,CC(C)CCNC(=O)N/C(N)=N/c1nc2ccccc2s1,55.6% (inactive)
19,Cc1ccc(C(=O)Nc2cc(-c3ccncc3)cc(C(F)(F)F)c2)cc1C#Cc1cnc2cccnn12,16.8% (inactive)
20,S=c1c2ccccc2nc2n1CCc1c-2[nH]c2ccccc12,98% (inactive)
21,O=C(CNc1nc(-c2ccccc2)cs1)Nc1cccc(Cl)c1,-2.63% (active)
22,Cc1ccc(-c2cc(C(=O)N=Nc3c(O)[nH]c4ccc(F)cc34)c3ccccc3n2)cc1,88.4% (inactive)
23,COc1ccc(N2N=C(c3ccc4c(c3)OCO4)CC2c2cccc(NC(=O)CCCNS(=O)(=O)c3ccc(F)cc3)c2)cc1 (configuration not stated),55.7% (inactive)
24,CC1=C(C(=O)OCc2ccccc2)C(c2ccc(-n3cncn3)cc2)n2c(nc3ccccc32)N1 (configuration not stated),8.84% (active)
25,COc1ccc(-c2cc(C(=O)NCc3ccccc3)nn2-c2ccc(S(C)(=O)=O)cc2)cc1OC,97% (inactive)
26,CCCCCCCCc1ccc(C(=O)Nc2ccc(C)cc2C(=O)O)cc1,92.2% (inactive)

row,Compound,growth
1,Cn1cc(-c2nnc(N)nc2-c2c[nH]c3ccc(Br)cc23)c2cc(Br)cnc21,29.8% (inactive)
2,OCCCNc1oc(-c2ccccc2)nc1[P+](c1ccccc1)(c1ccccc1)c1ccccc1,-35.8% (active)
3,Cc1ccc(-c2nc(C#N)c(S(=O)(=O)N3CCN(S(=O)(=O)c4ccccc4)CC3)o2)cc1,-44.9% (active)
4,Cn1cc(-c2cc3nc(-c4cn(C)c5ncccc45)cc(N)n3n2)c2cc(Cl)ccc21,-66.6% (active)
5,COc1ccc(/C=N/NC(=O)Cn2nc(Cc3ccc(OC)cc3)c3onc(C)c3c2=O)cc1,27.6% (inactive)
6,CC1(C)CC[C@]2(C(=O)O)CC[C@]3(C)C(=CCC4[C@@]5(C)C[C@@H](O)[C@@H]6OC(c7cccc(Br)c7)OC[C@@]6(C)C5CC[C@]43C)C2C1 (some centres not stated),7.87% (active)
7,Cc1nn(-c2ccccc2)c2ncn(CC(=O)N/N=C/c3c[nH]c4ccccc34)c(=O)c12,83.8% (inactive)
8,CCCCc1c(Nn2cnnn2)no[n+]1[O-],37.9% (inactive)
9,Cc1cc(=O)oc2cc(OCCCCOc3ccc(/C=C/C(=O)Nc4cccc(Cl)c4)cc3)ccc12,97.3% (inactive)
10,Cn1cc(-c2cc3nc(-c4c[nH]c5ccc(Cl)cc45)cc(N)n3n2)c2ccccc21,-34.2% (active)
11,CS(=O)(=O)Nc1cc(-c2ccc3ncnc(N4CCc5cc(F)c(Cl)cc54)c3c2)cnc1Cl,14.3% (inactive)
12,CCCSc1nnc(-c2c(C)nc3sccn23)o1,98.3% (inactive)
13,COc1ccc(-c2cc(C(=O)Oc3ccc(C=O)cc3OC)nn2-c2ccc(S(C)(=O)=O)cc2)cc1,86.5% (inactive)
14,Cc1ccc(C2CC(c3ccc(NC(=S)Nc4ccccc4)cc3)=NN2c2ccc(S(N)(=O)=O)cc2)cc1 (configuration not stated),8.89% (active)
15,O=[N+]([O-])c1cccc(-c2nnc3c(/C=C/c4ccc(F)cc4)nc4ccccc4n23)c1,92.7% (inactive)
16,COc1cc(-c2ccc(/C=N/NC(=O)c3[nH]c4ccc(Br)cc4c3-c3ccccc3)s2)cc(OC)c1OC,99% (inactive)
17,C#C[C@]1(O)CC[C@H]2[C@@H]3CC=C4c5sc(-c6ccc([N+](=O)[O-])cc6)nc5CC[C@]4(C)[C@H]3CC[C@@]21C,23.7% (inactive)
18,CCOC(=O)C1=C(N)N(c2ccccc2)C2=C(C(=O)CC(C)(C)C2)C1c1ccc(N2CCOCC2)cc1 (configuration not stated),101% (inactive)
19,O=c1cc(-c2ccccc2)oc2cc(OCCCC[P+](c3ccccc3)(c3ccccc3)c3ccccc3)cc(O)c12,-51.5% (active)
20,O=C(c1ccccc1)c1ccc2nc(-c3cccc(Cl)c3)[nH]c2c1,97.6% (inactive)
21,O=C(Nc1ccc(I)cc1F)c1cc(-c2ccc(F)cc2F)ccc1O,-30.4% (active)
22,CSc1ccc(C(=O)Nc2ccc3nnn(/C(C#N)=C/c4ccccn4)c3c2)cc1,6.83% (active)
23,O=C(CNc1nc(-c2ccccc2)cs1)Nc1ccc(Cl)cc1,-46.7% (active)
24,O=c1c(-c2nc(-c3ccccc3)c(-c3ccccc3)[nH]2)coc2ccc(F)cc12,54.3% (inactive)
25,COc1ccc2[nH]c(O)c(N=NC(=O)c3ccc4nc(-c5ccc(Cl)cc5)[nH]c4c3)c2c1,88.5% (inactive)
